Reference: PMC11006913

Key:
Assay in all cases: PBM; 200 nM protein, PBS
Conditions in all cases: dsDNA, one strand shown
ALX1 [1] = molecular target: ALX1 (Homo sapiens, UniProt Q15699 118-204, L144V)
ALX1 [2] = molecular target: ALX1 (Homo sapiens, UniProt Q15699 118-204, L144R)
ALX1 [3] = molecular target: ALX1 (Homo sapiens, UniProt Q15699 118-204)
ALX3 = ALX3 (Homo sapiens, UniProt O95076 139-225, N203Q)
ALX3, sequence (O95076 139-225 N203Q): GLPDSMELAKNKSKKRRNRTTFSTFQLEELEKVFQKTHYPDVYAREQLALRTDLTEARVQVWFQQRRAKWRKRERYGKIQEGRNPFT

ALX1 (Homo sapiens, UniProt Q15699 118-204, L144V), sequence (Q15699 118-204 L144V): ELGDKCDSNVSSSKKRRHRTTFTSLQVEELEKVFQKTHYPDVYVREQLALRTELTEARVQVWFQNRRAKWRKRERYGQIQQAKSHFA
ALX1 (Homo sapiens, UniProt Q15699 118-204), sequence (Q15699 118-204): as the sequence (Q15699 118-204 L144V) above, with V27L counted along it
ALX1 (Homo sapiens, UniProt Q15699 118-204, L144R), sequence (Q15699 118-204 L144R): as the sequence (Q15699 118-204 L144V) above, with V27R counted along it

Sequence | binding signal (ALX1 [1]) | binding signal (ALX1 [2]) | binding signal (ALX1 [3]) | binding signal (ALX3)
ATTTAGTA | 9.39 upbm affinity estimate (log intensity, higher = more binding, comparable within an allelic series) | 9.22 upbm affinity estimate (log intensity, higher = more binding, comparable within an allelic series) | 9.79 upbm affinity estimate (log intensity, higher = more binding, comparable within an allelic series) | 
GACTCGAC | 6.55 upbm affinity estimate (log intensity, higher = more binding, comparable within an allelic series) | 6.63 upbm affinity estimate (log intensity, higher = more binding, comparable within an allelic series) | 6.64 upbm affinity estimate (log intensity, higher = more binding, comparable within an allelic series) | 
AAATGGGA | 8.33 upbm affinity estimate (log intensity, higher = more binding, comparable within an allelic series) | 8.01 upbm affinity estimate (log intensity, higher = more binding, comparable within an allelic series) | 8.46 upbm affinity estimate (log intensity, higher = more binding, comparable within an allelic series) | 
AGCCTTCG | 6.33 upbm affinity estimate (log intensity, higher = more binding, comparable within an allelic series) | 6.46 upbm affinity estimate (log intensity, higher = more binding, comparable within an allelic series) | 6.29 upbm affinity estimate (log intensity, higher = more binding, comparable within an allelic series) | 
ATTATTGA | 10.4 upbm affinity estimate (log intensity, higher = more binding, comparable within an allelic series) | 10.3 upbm affinity estimate (log intensity, higher = more binding, comparable within an allelic series) | 10.8 upbm affinity estimate (log intensity, higher = more binding, comparable within an allelic series) | 
ATTGGAAA | 8.46 upbm affinity estimate (log intensity, higher = more binding, comparable within an allelic series) | 8.23 upbm affinity estimate (log intensity, higher = more binding, comparable within an allelic series) | 8.59 upbm affinity estimate (log intensity, higher = more binding, comparable within an allelic series) | 
ATTTATCG | 8.96 upbm affinity estimate (log intensity, higher = more binding, comparable within an allelic series) | 8.71 upbm affinity estimate (log intensity, higher = more binding, comparable within an allelic series) | 9.21 upbm affinity estimate (log intensity, higher = more binding, comparable within an allelic series) | 
AATGAATG | 9.18 upbm affinity estimate (log intensity, higher = more binding, comparable within an allelic series) | 9 upbm affinity estimate (log intensity, higher = more binding, comparable within an allelic series) | 9.33 upbm affinity estimate (log intensity, higher = more binding, comparable within an allelic series) | 
CAGCGAGA | 6.61 upbm affinity estimate (log intensity, higher = more binding, comparable within an allelic series) | 6.49 upbm affinity estimate (log intensity, higher = more binding, comparable within an allelic series) | 6.63 upbm affinity estimate (log intensity, higher = more binding, comparable within an allelic series) | 
CAACGGAG | 6.43 upbm affinity estimate (log intensity, higher = more binding, comparable within an allelic series) | 6.49 upbm affinity estimate (log intensity, higher = more binding, comparable within an allelic series) | 6.47 upbm affinity estimate (log intensity, higher = more binding, comparable within an allelic series) | 
TAGGATAA | 8.45 upbm affinity estimate (log intensity, higher = more binding, comparable within an allelic series) | 8.36 upbm affinity estimate (log intensity, higher = more binding, comparable within an allelic series) | 8.67 upbm affinity estimate (log intensity, higher = more binding, comparable within an allelic series) | 
CGGGTGAG | 6.48 upbm affinity estimate (log intensity, higher = more binding, comparable within an allelic series) | 6.58 upbm affinity estimate (log intensity, higher = more binding, comparable within an allelic series) | 6.62 upbm affinity estimate (log intensity, higher = more binding, comparable within an allelic series) | 
CATTAAAG | 9.86 upbm affinity estimate (log intensity, higher = more binding, comparable within an allelic series) | 9.67 upbm affinity estimate (log intensity, higher = more binding, comparable within an allelic series) | 10.1 upbm affinity estimate (log intensity, higher = more binding, comparable within an allelic series) | 
AGTTAGCC | 7.87 upbm affinity estimate (log intensity, higher = more binding, comparable within an allelic series) | 7.7 upbm affinity estimate (log intensity, higher = more binding, comparable within an allelic series) | 8.29 upbm affinity estimate (log intensity, higher = more binding, comparable within an allelic series) | 
ACATAATA | 9.56 upbm affinity estimate (log intensity, higher = more binding, comparable within an allelic series) | 9.39 upbm affinity estimate (log intensity, higher = more binding, comparable within an allelic series) | 9.89 upbm affinity estimate (log intensity, higher = more binding, comparable within an allelic series) | 
CTGCTAGC | 6.36 upbm affinity estimate (log intensity, higher = more binding, comparable within an allelic series) | 6.39 upbm affinity estimate (log intensity, higher = more binding, comparable within an allelic series) | 6.42 upbm affinity estimate (log intensity, higher = more binding, comparable within an allelic series) | 
CACTATTA | 9.26 upbm affinity estimate (log intensity, higher = more binding, comparable within an allelic series) | 9.02 upbm affinity estimate (log intensity, higher = more binding, comparable within an allelic series) | 9.61 upbm affinity estimate (log intensity, higher = more binding, comparable within an allelic series) | 
GGACCCAC | 6.45 upbm affinity estimate (log intensity, higher = more binding, comparable within an allelic series) | 6.3 upbm affinity estimate (log intensity, higher = more binding, comparable within an allelic series) | 6.26 upbm affinity estimate (log intensity, higher = more binding, comparable within an allelic series) | 
AGTTACTG | 8.01 upbm affinity estimate (log intensity, higher = more binding, comparable within an allelic series) | 7.88 upbm affinity estimate (log intensity, higher = more binding, comparable within an allelic series) | 8.32 upbm affinity estimate (log intensity, higher = more binding, comparable within an allelic series) | 

Sequence | binding signal (ALX1 [1]) | binding signal (ALX1 [2]) | binding signal (ALX1 [3]) | binding signal (ALX3)
ATAACTCC | 8.41 upbm affinity estimate (log intensity, higher = more binding, comparable within an allelic series) | 8.38 upbm affinity estimate (log intensity, higher = more binding, comparable within an allelic series) | 8.38 upbm affinity estimate (log intensity, higher = more binding, comparable within an allelic series) | 
GTCCAGAC | 6.53 upbm affinity estimate (log intensity, higher = more binding, comparable within an allelic series) | 6.49 upbm affinity estimate (log intensity, higher = more binding, comparable within an allelic series) | 6.42 upbm affinity estimate (log intensity, higher = more binding, comparable within an allelic series) | 
CCTTGGCG | 6.13 upbm affinity estimate (log intensity, higher = more binding, comparable within an allelic series) | 6.15 upbm affinity estimate (log intensity, higher = more binding, comparable within an allelic series) | 6.14 upbm affinity estimate (log intensity, higher = more binding, comparable within an allelic series) | 
CGACGGCG | 6.62 upbm affinity estimate (log intensity, higher = more binding, comparable within an allelic series) | 6.71 upbm affinity estimate (log intensity, higher = more binding, comparable within an allelic series) | 6.56 upbm affinity estimate (log intensity, higher = more binding, comparable within an allelic series) | 
ATTTGTAA | 9.13 upbm affinity estimate (log intensity, higher = more binding, comparable within an allelic series) | 8.97 upbm affinity estimate (log intensity, higher = more binding, comparable within an allelic series) | 9.47 upbm affinity estimate (log intensity, higher = more binding, comparable within an allelic series) | 
CACCTTCG | 6.61 upbm affinity estimate (log intensity, higher = more binding, comparable within an allelic series) | 6.38 upbm affinity estimate (log intensity, higher = more binding, comparable within an allelic series) | 6.33 upbm affinity estimate (log intensity, higher = more binding, comparable within an allelic series) | 
AAGGCGTG | 6.54 upbm affinity estimate (log intensity, higher = more binding, comparable within an allelic series) | 6.5 upbm affinity estimate (log intensity, higher = more binding, comparable within an allelic series) | 6.55 upbm affinity estimate (log intensity, higher = more binding, comparable within an allelic series) | 
GGCTAGGA | 6.64 upbm affinity estimate (log intensity, higher = more binding, comparable within an allelic series) | 6.63 upbm affinity estimate (log intensity, higher = more binding, comparable within an allelic series) | 6.34 upbm affinity estimate (log intensity, higher = more binding, comparable within an allelic series) | 
CAATATTC | 8.3 upbm affinity estimate (log intensity, higher = more binding, comparable within an allelic series) | 8.42 upbm affinity estimate (log intensity, higher = more binding, comparable within an allelic series) | 8.48 upbm affinity estimate (log intensity, higher = more binding, comparable within an allelic series) | 
ATTAAGCA | 10.2 upbm affinity estimate (log intensity, higher = more binding, comparable within an allelic series) | 9.85 upbm affinity estimate (log intensity, higher = more binding, comparable within an allelic series) | 10.5 upbm affinity estimate (log intensity, higher = more binding, comparable within an allelic series) | 
CTGGAACC | 6.21 upbm affinity estimate (log intensity, higher = more binding, comparable within an allelic series) | 6.18 upbm affinity estimate (log intensity, higher = more binding, comparable within an allelic series) | 6.07 upbm affinity estimate (log intensity, higher = more binding, comparable within an allelic series) | 
CATAATAA |  |  |  | 8.54 upbm affinity estimate (log intensity, higher = more binding, comparable within an allelic series)
AAGACAAT | 8.75 upbm affinity estimate (log intensity, higher = more binding, comparable within an allelic series) | 8.63 upbm affinity estimate (log intensity, higher = more binding, comparable within an allelic series) | 8.96 upbm affinity estimate (log intensity, higher = more binding, comparable within an allelic series) | 
AGGCAAAT | 8.05 upbm affinity estimate (log intensity, higher = more binding, comparable within an allelic series) | 7.93 upbm affinity estimate (log intensity, higher = more binding, comparable within an allelic series) | 8.18 upbm affinity estimate (log intensity, higher = more binding, comparable within an allelic series) | 
CTCCTAGC | 6.62 upbm affinity estimate (log intensity, higher = more binding, comparable within an allelic series) | 6.57 upbm affinity estimate (log intensity, higher = more binding, comparable within an allelic series) | 6.52 upbm affinity estimate (log intensity, higher = more binding, comparable within an allelic series) | 
CCGACGCG | 6.16 upbm affinity estimate (log intensity, higher = more binding, comparable within an allelic series) | 6.27 upbm affinity estimate (log intensity, higher = more binding, comparable within an allelic series) | 6.71 upbm affinity estimate (log intensity, higher = more binding, comparable within an allelic series) | 
AATCCACA | 8.17 upbm affinity estimate (log intensity, higher = more binding, comparable within an allelic series) |  | 8.4 upbm affinity estimate (log intensity, higher = more binding, comparable within an allelic series) | 
TAATAATA |  |  |  | 8.57 upbm affinity estimate (log intensity, higher = more binding, comparable within an allelic series)
CCGACTGC | 6.5 upbm affinity estimate (log intensity, higher = more binding, comparable within an allelic series) | 6.49 upbm affinity estimate (log intensity, higher = more binding, comparable within an allelic series) | 6.52 upbm affinity estimate (log intensity, higher = more binding, comparable within an allelic series) | 
